Inconclusive results are not listed. A call without a number means that no potency is given here. Some compounds were tested as several samples or in several runs, with calls that do not always agree. The source made the active and inactive calls. Calls follow the shape of the dose curve; as a rule, active = well fitted curve in the direction sought with a large enough effect in the repeat runs; inconclusive = weak or mixed curves; inactive = no such curve, though single readings can be large; an effect the other way counts as inactive or inconclusive.
Experiment: qHTS assay to identify small molecule agonists of the androgen receptor (AR) signaling pathway in the presence of an antagonist - cell viability counter screen (AID 1259379); also: nearly all actives have a fitted effect of over 25% in size; also: potency is read from the fitted curve at half-maximal effect;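 as to activity change, negative = cytotoxicity: MDA-kb2 human breast cancer cells carrying an MMTV luciferase reporter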
Details: MDA-kb2 viability, CellTiter-Fluor, 16 h; series mostly up to 92.4 µM; activity change, negative = cytotoxicity: at the top concentration
Procedure, shortened: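 Counter screen for cell viability run in parallel with the AR agonist-mode luciferase assay. MDA-kb2 cells were co-treated with nilutamide (3.0uM final) and compounds, then incubated 16 hr at 37C, and CellTiter-Fluor fluorescence was measured.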

| SMILES | Potency |
| --- | --- |
| CC1=CC(=O)NS(=O)(=O)O1 | inactive |
| Cc1cccnc1 | inactive |
| O=C(O)[C@H](O)[C@@H](O)[C@H](O)[C@H](O)CO | inactive |
| C[C@H]1C[C@H]2[C@@H]3CCC4=CC(=O)C=C[C@]4(C)[C@@]3(F)[C@@H](O)C[C@]2(C)[C@@]1(O)C(=O)CO | inactive |
| CC(=O)CC(=O)Nc1ccccc1 | inactive |
| COc1ccc2cc([C@H](C)C(=O)O)ccc2c1 | inactive |
| CSCCC=O | inactive |
| O=C(CC(C(=O)OC1CCCCC1)S(=O)(=O)O)OC1CCCCC1 (centres undefined) | inactive |
| O=c1[nH]c(=O)n([C@H]2CCCO2)cc1F | inactive |
| ON=C1CCCCC1 | inactive |
| CC(C)CC(=O)CC(C)C | inactive |
| O=c1[nH]nnc2ccccc12 | inactive |
| CN(C)CCC(c1ccc(Cl)cc1)c1ccccn1 (centres undefined) | inactive |
| CN(C)CCC(c1ccccc1)c1ccccn1 (centres undefined) | inactive |
| O=C1CCC(N2C(=O)c3ccccc3C2=O)C(=O)N1 (centres undefined) | inactive |
| CC1CCC2CC1C2(C)C (centres undefined) | inactive |
| O=C(Oc1ccccc1)c1ccccc1 | inactive |
| O=C(O)c1ccc(C(=O)O)cc1 | inactive |
| OCC(CO)(CBr)CBr | inactive |
| OCCOCCN1CCN(C2=Nc3ccccc3Sc3ccccc32)CC1 | inactive |

| SMILES | Potency |
| --- | --- |
| Cc1occc(=O)c1O | inactive |
| CCCCC(CC)CO (centres undefined) | inactive |
| CCCCCCCCCCCCCCCO | inactive |
| CCCCCC/C(C=O)=C\c1ccccc1 | inactive |
| Nc1ccccc1[N+](=O)[O-] | inactive |
| Oc1cccc2ccccc12 | inactive |
| C=CCNC(N)=S | inactive |
| COc1ccc(Cl)cc1C(=O)NCCc1ccc(S(=O)(=O)NC(=O)NC2CCCCC2)cc1 | inactive |
| CCCC(C)=O | inactive |
| CCCSc1ccc2nc(NC(=O)OC)[nH]c2c1 | inactive |
| CCCCC(CC)COC(=O)CS (centres undefined) | inactive |
| COCCCOc1ccnc(CS(=O)c2nc3ccccc3[nH]2)c1C (centres undefined) | 48.4 µM (active) and inactive |
| CCC(O)OCCCOC (centres undefined) | inactive |
| CCCCCCCCC/C=C/CC1CC(=O)OC1=O (centres undefined) | inactive |
| Cc1ccc(S(N)(=O)=O)cc1 | inactive |
| O=C(O)c1cc(C(=O)O)cc(S(=O)(=O)O)c1 | inactive |
| CCN(CC)c1ccc(C(=O)c2ccccc2C(=O)O)c(O)c1 | inactive |
| CN(C)CCOCCN(C)C | inactive |
| CCCCCC(N)=O | inactive |

Experiment: qHTS assay to identify small molecule agonists of the estrogen receptor beta (ER-beta) signaling pathway - cell viability counter screen (AID 1259380); also: nearly all actives have a fitted effect of over 30% in size; also: potency is read from the fitted curve at half-maximal effect
Details: ER-beta-bla HEK293T viability, CellTiter-Glo luminescence, 16 h; series mostly up to 92.4 µM; activity change, negative = cytotoxicity: at the top concentration
Procedure, shortened: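 In this qHTS counter screen, HEK293T cells carrying an ER-beta/UAS beta-lactamase reporter, grown in 2% charcoal-stripped FBS, received compound for 16 hr; ATP-based CellTiter-Glo luminescence was then read after 30 min at room temperature.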

| SMILES | activity change, negative = cytotoxicity | Potency |
| --- | --- | --- |
| CC1=CC(=O)NS(=O)(=O)O1 | -1.2% (inactive) |  |
| Cc1cccnc1 |  | inactive |
| O=C(O)[C@H](O)[C@@H](O)[C@H](O)[C@H](O)CO |  | inactive |
| C[C@H]1C[C@H]2[C@@H]3CCC4=CC(=O)C=C[C@]4(C)[C@@]3(F)[C@@H](O)C[C@]2(C)[C@@]1(O)C(=O)CO |  | inactive |
| CC(=O)CC(=O)Nc1ccccc1 | -4.73% (inactive) |  |
| COc1ccc2cc([C@H](C)C(=O)O)ccc2c1 |  | inactive |
| CSCCC=O |  | inactive |
| O=C(CC(C(=O)OC1CCCCC1)S(=O)(=O)O)OC1CCCCC1 (centres undefined) |  | inactive |
| O=c1[nH]c(=O)n([C@H]2CCCO2)cc1F | 4.08% (inactive) |  |
| ON=C1CCCCC1 |  | inactive |
| CC(C)CC(=O)CC(C)C |  | inactive |
| O=c1[nH]nnc2ccccc12 |  | inactive |
| CN(C)CCC(c1ccc(Cl)cc1)c1ccccn1 (centres undefined) |  | 48.7 µM (active) |
| CN(C)CCC(c1ccccc1)c1ccccn1 (centres undefined) |  | inactive |
| O=C1CCC(N2C(=O)c3ccccc3C2=O)C(=O)N1 (centres undefined) |  | inactive |
| CC1CCC2CC1C2(C)C (centres undefined) |  | inactive |
| O=C(Oc1ccccc1)c1ccccc1 |  | inactive |
| O=C(O)c1ccc(C(=O)O)cc1 |  | inactive |
| OCC(CO)(CBr)CBr |  | inactive |

| SMILES | activity change, negative = cytotoxicity | Potency |
| --- | --- | --- |
| OCCOCCN1CCN(C2=Nc3ccccc3Sc3ccccc32)CC1 |  | 13.3 µM (active) |
| Cc1occc(=O)c1O |  | inactive |
| CCCCC(CC)CO (centres undefined) |  | inactive |
| CCCCCCCCCCCCCCCO | 1.58% (inactive) |  |
| CCCCCC/C(C=O)=C\c1ccccc1 |  | inactive |
| Nc1ccccc1[N+](=O)[O-] |  | inactive |
| Oc1cccc2ccccc12 |  | inactive |
| C=CCNC(N)=S | 4.92% [at 42.5 µM] (inactive) |  |
| COc1ccc(Cl)cc1C(=O)NCCc1ccc(S(=O)(=O)NC(=O)NC2CCCCC2)cc1 |  | 48.6 µM (active) |
| CCCC(C)=O |  | inactive |
| CCCSc1ccc2nc(NC(=O)OC)[nH]c2c1 |  | inactive |
| CCCCC(CC)COC(=O)CS (centres undefined) | -5.6% (inactive) |  |
| COCCCOc1ccnc(CS(=O)c2nc3ccccc3[nH]2)c1C (centres undefined) |  | inactive |
| CCC(O)OCCCOC (centres undefined) |  | inactive |
| Cc1ccc(S(N)(=O)=O)cc1 |  | inactive |
| O=C(O)c1cc(C(=O)O)cc(S(=O)(=O)O)c1 |  | inactive |
| CN(C)CCOCCN(C)C |  | inactive |
| CCCCCC(N)=O |  | inactive |

Experiment: qHTS assay to identify small molecule antagonists of the estrogen receptor beta (ER-beta) signaling pathway - cell viability counter screen (AID 1259382);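 also: HEK293T cells carrying ER-beta-UAS-bla reporter stimulated with estradiol; nearly all actives have a fitted effect of over 55% in size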
Details: ER-beta-UAS-bla HEK293T viability, CellTiter-Glo luminescence, 16 h; series mostly up to 92.4 µM; activity change, negative = cytotoxicity: at the top concentration
Procedure, shortened: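 HEK293T ER-beta-UAS-bla, 2% charcoal-stripped FBS; compounds + 1nM E2 16 hr 37C; CellTiter-Glo luminescence, 30 min RT.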

| SMILES | Potency | activity change, negative = cytotoxicity |
| --- | --- | --- |
| CC1=CC(=O)NS(=O)(=O)O1 | inactive |  |
| Cc1cccnc1 | inactive |  |
| O=C(O)[C@H](O)[C@@H](O)[C@H](O)[C@H](O)CO | inactive |  |
| C[C@H]1C[C@H]2[C@@H]3CCC4=CC(=O)C=C[C@]4(C)[C@@]3(F)[C@@H](O)C[C@]2(C)[C@@]1(O)C(=O)CO | inactive |  |
| CC(=O)CC(=O)Nc1ccccc1 | inactive |  |
| COc1ccc2cc([C@H](C)C(=O)O)ccc2c1 | inactive |  |
| CSCCC=O | inactive |  |
| O=C(CC(C(=O)OC1CCCCC1)S(=O)(=O)O)OC1CCCCC1 (centres undefined) | inactive |  |
| O=c1[nH]c(=O)n([C@H]2CCCO2)cc1F | inactive |  |
| ON=C1CCCCC1 | inactive |  |
| CC(C)CC(=O)CC(C)C | inactive |  |
| O=c1[nH]nnc2ccccc12 | inactive |  |
| CN(C)CCC(c1ccccc1)c1ccccn1 (centres undefined) | inactive |  |
| O=C1CCC(N2C(=O)c3ccccc3C2=O)C(=O)N1 (centres undefined) | inactive |  |
| CC1CCC2CC1C2(C)C (centres undefined) | inactive |  |
| O=C(Oc1ccccc1)c1ccccc1 | inactive |  |
| O=C(O)c1ccc(C(=O)O)cc1 | inactive |  |
| OCC(CO)(CBr)CBr | inactive |  |
| OCCOCCN1CCN(C2=Nc3ccccc3Sc3ccccc32)CC1 |  | -11% [at 42.5 µM] (inactive) |

| SMILES | Potency | activity change, negative = cytotoxicity |
| --- | --- | --- |
| Cc1occc(=O)c1O | inactive |  |
| CCCCC(CC)CO (centres undefined) | inactive |  |
| CCCCCCCCCCCCCCCO |  | 12.5% (inactive) |
| CCCCCC/C(C=O)=C\c1ccccc1 | inactive |  |
| Nc1ccccc1[N+](=O)[O-] | inactive |  |
| Oc1cccc2ccccc12 | inactive |  |
| C=CCNC(N)=S |  | 0.985% [at 42.5 µM] (inactive) |
| COc1ccc(Cl)cc1C(=O)NCCc1ccc(S(=O)(=O)NC(=O)NC2CCCCC2)cc1 |  | -22.2% [at 42.5 µM] (inactive) |
| CCCC(C)=O | inactive |  |
| CCCSc1ccc2nc(NC(=O)OC)[nH]c2c1 | inactive |  |
| CCCCC(CC)COC(=O)CS (centres undefined) | inactive |  |
| COCCCOc1ccnc(CS(=O)c2nc3ccccc3[nH]2)c1C (centres undefined) | inactive |  |
| CCC(O)OCCCOC (centres undefined) | inactive |  |
| CCCCCCCCC/C=C/CC1CC(=O)OC1=O (centres undefined) | inactive |  |
| Cc1ccc(S(N)(=O)=O)cc1 | inactive |  |
| O=C(O)c1cc(C(=O)O)cc(S(=O)(=O)O)c1 | inactive |  |
| CCN(CC)c1ccc(C(=O)c2ccccc2C(=O)O)c(O)c1 | inactive |  |
| CN(C)CCOCCN(C)C | inactive |  |
| CCCCCC(N)=O | inactive |  |

Source: PubChem BioAssay (Tox21)
